Measured values taken from PMC4552634, “A New Set of Chemical Starting Points with Plasmodium falciparum Transmission-Blocking Potential for Antimalarial Drug Discovery” (PLoS ONE, 2015).
Like-named read-outs stand apart in the source and are kept apart here. The campaign covered roughly 13,000 compounds. About 3,200 (25%) showed an effect of 50% or more. Some of the results follow.

Test system: P. falciparum stage V gametocytes
Parameters: BacTiter-Glo ATP luminescence viability of purified stage V gametocytes in 384-well plates, per cent inhibition versus DMSO
Conditions: 48 h, 5 µM, inhibitor

Row | Structure (SMILES) | % Inhibition [%] | % Inhibition (% Inhibition) [%]
1 | CN1CCN(c2ccc(CNc3ccc4ncc(-c5cccc(OC(F)(F)F)c5)n4n3)cc2)CC1 [TCMDC-136690] | 11.23 | 
2 | CC(C)(C)c1ccc(NC(=O)c2cccc(CN3CCCN(Cc4ccsc4)CC3)c2)cc1 [TCMDC-135992] | -46.34 | 
3 | CCOC(=O)c1cc(C(=O)NCCCCN2CCC(c3ccc4c(c3OC)CCCC4)CC2)ccc1-c1ccc(C(F)(F)F)cc1 [TCMDC-138739] | 73.05 | 
4 | Cc1ccc2nc(C)cc(NN=Cc3ccc(Cl)cc3)c2c1 [TCMDC-123976] | -8.095 | 
5 | CC1(C)[C@H]2CC[C@@H](CNc3nc(NCCc4cnc[nH]4)nc(NCc4cc(F)ccc4F)n3)[C@@H]1C2 [TCMDC-139317] | -2.684 | 
6 | CCc1cn(C)c2c(N3CCCC3=O)cc(C(=O)N[C@@H](Cc3ccccc3)[C@H](O)CNC(C)(C)c3cccc(C(F)(F)F)c3)cc12 [TCMDC-135197] | 87.86 | 
7 | COc1cc(C(=O)NCc2nn(CCN3CCC(N4CCCC4)CC3)cc2-c2ccc(Cl)c(Cl)c2)cc(OC)c1OC [TCMDC-141966] | 24.89 | 
8 | Cc1nnc(Sc2ncnc3scc(-c4ccc(F)cc4)c23)s1 [TCMDC-125239] | 77.07 | 
9 | CCN(CCCN1CCCCC1)c1nccc(Nc2ccc(Cl)cc2)n1 [TCMDC-137046] | 6.161 | 
10 | COc1cc(CNC[C@@H](O)[C@H](Cc2ccccc2)NC(=O)c2cc(OC(C)C)cc(N3CCCCS3(=O)=O)c2)cc(OC)c1 [TCMDC-134525] | 23.04 | 
11 | N#Cc1cccc(C(=O)Nc2ccc(-c3cccc(CN4CCCC4)c3)cc2)c1 [TCMDC-132674] | 97.51 | 
12 | CCc1ccc(CNCC(CCNc2cc(=O)c3ccccc3[nH]2)NCc2cc(Br)cc(Br)c2)o1 (stereo not shown) [TCMDC-140346] | 67.8 | 
13 | CCNc1nc(OCC(F)(F)F)nc(N(c2ccccc2)c2ccccc2)n1 [TCMDC-125801] | -11.7 | 
14 | CN1CCCC1CCOc1ccc2c(c1)N(C(=O)Nc1cc(Br)cc(C(F)(F)F)c1)CC2 (stereo not drawn) [TCMDC-140247] | 47.25 | 
15 | CCC[C@@H]([C@@H](CC1CCCCC1)C(=O)N[C@H](C(=O)Nc1nccs1)C(C)(C)SC)N(O)C=O [TCMDC-138113] | -0.06569 | 
16 | Cc1nnsc1C(=O)Nc1ccc(-c2cccc(-c3nc4c(C)cccc4[nH]3)c2)cc1 [TCMDC-137087] | 78.56 | 
17 | CCCCCOc1ccc(C(O)C(CN2CCCCC2)c2ccccc2)cc1 (stereo not shown) [TCMDC-124165] | 1.137 | 
18 | Cc1cc(N2CCCC2)nc(Nc2ccc(NC(=O)c3ccccc3F)cc2)n1 [TCMDC-124710] | -34.77 | 
19 | CO/C(=C\C=C\c1cc2cc(Cl)c(Cl)cc2[nH]1)C(=O)NCCCN1CCN(c2cccc(OCC(=O)Nc3cccc(C(=O)c4ccccc4)c3)c2)CC1 [TCMDC-139411] | 32.5 | 
20 | CNc1cc(-c2ccc3ccnc(N)c3c2)nc(N)n1.O=CO [TCMDC-136539] | 29.83 | 
21 | CCOC(=O)c1c(C)n(-c2ccccc2)c2ccc(OC(=O)COc3ccc(Cl)cc3Cl)cc12 [TCMDC-124380] | -46.8 | 
22 | CCn1c(-c2nonc2N)nc2c(-c3cccc(NC(=O)Nc4ccc(Cl)cc4)c3)ncc(OCCCN)c21 [TCMDC-136152] | 102.5 | 
23 | CCCCN(CCCC)CCNC(=O)c1cccc(NC(=O)N2CCc3cc(SC)c(C(F)(F)F)cc32)c1 [TCMDC-139012] | -13.47 | 
24 | COc1ccccc1N1CCN(C(C(=O)NCc2ccc3c(c2)OCO3)c2ccc(C)cc2)CC1 (stereo not shown) [TCMDC-135503] | -4.748 | 
25 | COc1ccc2nccc([C@@H](O)CN3CCC(NCc4nc5c(cc4Cl)SCC(=O)N5)C(F)C3)c2c1 (stereo partly shown) [TCMDC-141717] |  | 2.766
26 | COc1cc2nc(-c3ccc(Br)cc3)cc(N)c2cc1OC [TCMDC-138933] | 106.9 | 

Row | Structure (SMILES) | % Inhibition [%] | % Inhibition (% Inhibition) [%]
27 | CCN1CCC(N(Cc2ccc(-c3ccc(C(F)(F)F)cc3)cc2)C(=O)Cn2c(CCc3cccc(F)c3F)nc(=O)c3ccccc32)CC1 [TCMDC-141048] | 116.3 | 
28 | O=[N+]([O-])c1cccc(CNCC2CCN(CC3CCCCC3)CC2)c1 [TCMDC-139468] | 9.865 | 
29 | CCn1ncc2c(N3CCCC3=O)cc(C(=O)N[C@@H](Cc3ccccc3)[C@H](O)CNC(C)(C)c3cccc(OC)c3)cc21 [TCMDC-135063] | 45.35 | 
30 | Cc1ccc(F)cc1S(=O)(=O)Nc1ccc(CCN2CCC(N3CCCCC3)CC2)cc1 [TCMDC-134088] | 60.27 | 
31 | Cc1cccc2[nH]c(-c3cccc(-c4ccc(NC(=O)c5ccncc5)cc4)c3)nc12 [TCMDC-136966] | 61.29 | 
32 | CCN(CC)CCn1c(=N)n(CC(=O)c2ccc(-c3ccccc3)cc2)c2ccccc21 [TCMDC-124026] | 67.24 | 
33 | CC(C)CN1CCCN(Cc2cccc(NC(=O)c3cc4ccccc4s3)c2)CC1 [TCMDC-141869] | -90.88 | 
34 | Cc1cc(N[C@@H](CC(C)C)C(=O)NCCOc2ccccc2)nc(NCCOc2ccccc2)n1 [TCMDC-134761] | 40.02 | 
35 | Cc1cccc2nc(-c3ccc(-c4cccc(CN5CCCC5CN)c4)s3)[nH]c12.O=C(O)C(F)(F)F (stereo not shown) [TCMDC-132997] | 41.54 | 
36 | Fc1cccc(C=NNc2ccnc3cc(Cl)ccc23)c1 [TCMDC-123966] | -20.4 | 
37 | Clc1ccc(CCNCCCCCCNCCc2ccc3c(c2)OCO3)cc1 [TCMDC-132042] | 88.67 | 
38 | Nc1ccc(-c2ccc(NC(=O)Nc3cc(C(F)(F)F)ccc3F)cc2)cn1 [TCMDC-133410] | 11.7 | 
39 | COc1ccc(NC(=O)Nc2cccc(-c3ccc(-c4nc5cccc(C)c5[nH]4)s3)c2)cc1 [TCMDC-133242] | 1.322 | 
40 | Cc1nc(Nc2ccc(F)cc2)nc(N2CCc3ccccc3C2C)c1CO (stereo not shown) [TCMDC-141074] | -64.94 | 
41 | Cc1cnc(C(=O)Nc2cccc(-c3cccc(-c4nc5ccc(F)cc5[nH]4)c3)c2)cn1 [TCMDC-137027] | 68.21 | 
42 | COc1ccc2nccc([C@@H](O)CN3CCC(NCCOc4ccccc4C#N)CC3)c2c1 [TCMDC-140712] | 9.495 | 
43 | CNC(=O)c1cnc(Nc2ccc(OCC(O)CN(C)C)cc2)nc1Nc1cccc(OC(C)C)c1 (stereo not shown) [TCMDC-141389] | 97.53 | 
44 | O=C(Nc1ccc(Cl)cc1)c1ccc(CN2CCCN(CC3CCCCC3)CC2)cc1 [TCMDC-136400] | -37.54 | 
45 | Cc1cccc2nc(-c3ccc(-c4cccc(CN5CCCC(N)C5)c4)s3)[nH]c12.O=C(O)C(F)(F)F (stereo not shown) [TCMDC-133874] | 63.62 | 
46 | COc1cc2c(cc1C(F)(F)F)N(C(=O)Nc1cc(-c3ccncc3)cc(-c3cccnc3)c1)CC2 [TCMDC-139040] | -15.72 | 
47 | Cc1noc(NC(=O)c2sc3ccccc3c2O)c1C [TCMDC-124523] | 7.208 | 
48 | CC(CCc1ccccc1)NCC(O)c1ccc2c3c(cccc13)C(=O)N2C (stereo not shown) [TCMDC-131252] | 17.04 | 
49 | CC(C)CCNCC(O)Cn1c2ccc(Cl)cc2c2cc(Cl)ccc21 (stereo not drawn) [TCMDC-125673] | 69.1 | 
50 | COc1cc(F)c2ncc(Cl)c([C@H](O)CN3CCC(NCc4cc5c(cn4)OCCO5)CC3)c2c1 [TCMDC-135474] | 10.97 | 
51 | C=CCN(C(=O)c1ccc(Cl)c([N+](=O)[O-])c1)c1nc(-c2ccccc2)cs1 [TCMDC-124436] | 137 | 
52 | CC(=O)c1ccc(NC(=O)NNC(=O)c2ccc(CCN3CCC(c4nc(COCC(F)(F)F)c(-c5ccc(F)cc5)o4)CC3)cc2)cc1 [TCMDC-131905] | -7.106 | 
